Assay results: PubChem BioAssay
The source made the active and inactive calls.

Columns and labels:
[1] = tested on: PRMT1 (protein arginine N-methyltransferase 1); experiment: small molecules binding arginine methyltransferase PRMT1 – biochemical, small-molecule microarray, 635 nm fluorescence, primary screen (AID 1088); conditions: higher = more signal;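 note: binding of Prmt1 protein to compounds spotted on small-molecule microarray slides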
[2] = growth effects on S. cerevisiae YJM789 – YJM789 clinical isolate, OD600, 24 h, basal, primary screen (AID 1089); conditions: higher = more signal, called active from +8 up or from −8 down;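 note: growth of clinical yeast isolate S. cerevisiae YJM 789 seeded 1000 cells per well; test concentration not given here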
[3] = S. pombe growth modifiers, basal conditions – strain 972, OD600, 24 h, no modulator, primary screen (AID 1090);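 note: basal condition with compound alone and no growth modifier present; test concentration not given here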; conditions: S. pombe 972 growth, higher = more signal, called active from +8 up or from −8 down
[4] = budding yeast growth modifiers under rapamycin – strain BY4716, OD600, 96 h, primary screen (AID 1091); note: test concentration not given here; conditions: S. cerevisiae BY4716 + rapamycin, higher = more signal, called active from +8 up or from −8 down
[5] = target: Torsin-1A-interacting protein 2 (Homo sapiens) (UniProt Q8NFQ8); experiment: small molecules binding lysate-expressed LULL1 – cell lysate, human LULL1 lysate, 635/667 nm fluorescence, primary screen (AID 1092); conditions: small-molecule microarray, hLULL1 lysate binding, 635 nm fluorescence; higher = more signal;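 note: probe is lysate of COS7 cells overexpressing human LULL1; score merges per-feature 667 nm fluorescence with signal-to-noise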
Sequence of Torsin-1A-interacting protein 2 (Homo sapiens) (Q8NFQ8 whole entry, looked up): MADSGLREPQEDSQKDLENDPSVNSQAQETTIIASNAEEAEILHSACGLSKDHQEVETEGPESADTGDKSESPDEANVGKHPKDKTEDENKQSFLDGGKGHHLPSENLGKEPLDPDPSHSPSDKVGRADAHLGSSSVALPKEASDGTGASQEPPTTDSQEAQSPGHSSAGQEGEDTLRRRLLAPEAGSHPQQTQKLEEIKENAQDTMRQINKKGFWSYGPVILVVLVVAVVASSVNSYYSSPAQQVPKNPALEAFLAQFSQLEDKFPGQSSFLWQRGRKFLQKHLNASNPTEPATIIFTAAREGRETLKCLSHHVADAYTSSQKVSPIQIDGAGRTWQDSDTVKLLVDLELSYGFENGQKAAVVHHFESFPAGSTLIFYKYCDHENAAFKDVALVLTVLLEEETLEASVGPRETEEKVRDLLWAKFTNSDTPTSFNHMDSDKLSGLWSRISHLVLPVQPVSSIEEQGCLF

[6] = optical density change of DRC41 E. coli – strain DRC41, OD650, 24 h, E. coli filamentation project, primary screen (AID 1093);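 note: MC1000 strain lacking acrAB efflux and sulA so SOS filamentation is blocked; test concentration not given here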; conditions: E. coli DRC41 growth, higher = more signal, called active from +8 up or from −8 down
[7] = probe aLefty2 binding to arrayed compounds – biochemical, biotinylated probe, 635/667 nm fluorescence, primary screen (AID 1094); conditions: small-molecule microarray, higher = more signal;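 note: score merges spot fluorescence near 667 nm with spot signal-to-noise ratio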
[8] = tested on: Noggin (protein binding on small-molecule microarray); experiment: small molecules binding Noggin protein – biochemical, 635/667 nm fluorescence, primary screen (AID 1095); conditions: 635 nm fluorescence, higher = more signal;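 note: score merges 667 nm feature fluorescence with signal to noise over triplicate slides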
[9] = target: Neurogenic locus notch homolog protein 3 (Homo sapiens) (UniProt Q9UM47); experiment: small molecules binding NOTCH3 protein – biochemical, 635/667 nm fluorescence, primary screen (AID 1096); conditions: small-molecule microarray, 635 nm fluorescence, higher = more signal
Sequence of Neurogenic locus notch homolog protein 3 (Homo sapiens) (Q9UM47 whole entry, looked up): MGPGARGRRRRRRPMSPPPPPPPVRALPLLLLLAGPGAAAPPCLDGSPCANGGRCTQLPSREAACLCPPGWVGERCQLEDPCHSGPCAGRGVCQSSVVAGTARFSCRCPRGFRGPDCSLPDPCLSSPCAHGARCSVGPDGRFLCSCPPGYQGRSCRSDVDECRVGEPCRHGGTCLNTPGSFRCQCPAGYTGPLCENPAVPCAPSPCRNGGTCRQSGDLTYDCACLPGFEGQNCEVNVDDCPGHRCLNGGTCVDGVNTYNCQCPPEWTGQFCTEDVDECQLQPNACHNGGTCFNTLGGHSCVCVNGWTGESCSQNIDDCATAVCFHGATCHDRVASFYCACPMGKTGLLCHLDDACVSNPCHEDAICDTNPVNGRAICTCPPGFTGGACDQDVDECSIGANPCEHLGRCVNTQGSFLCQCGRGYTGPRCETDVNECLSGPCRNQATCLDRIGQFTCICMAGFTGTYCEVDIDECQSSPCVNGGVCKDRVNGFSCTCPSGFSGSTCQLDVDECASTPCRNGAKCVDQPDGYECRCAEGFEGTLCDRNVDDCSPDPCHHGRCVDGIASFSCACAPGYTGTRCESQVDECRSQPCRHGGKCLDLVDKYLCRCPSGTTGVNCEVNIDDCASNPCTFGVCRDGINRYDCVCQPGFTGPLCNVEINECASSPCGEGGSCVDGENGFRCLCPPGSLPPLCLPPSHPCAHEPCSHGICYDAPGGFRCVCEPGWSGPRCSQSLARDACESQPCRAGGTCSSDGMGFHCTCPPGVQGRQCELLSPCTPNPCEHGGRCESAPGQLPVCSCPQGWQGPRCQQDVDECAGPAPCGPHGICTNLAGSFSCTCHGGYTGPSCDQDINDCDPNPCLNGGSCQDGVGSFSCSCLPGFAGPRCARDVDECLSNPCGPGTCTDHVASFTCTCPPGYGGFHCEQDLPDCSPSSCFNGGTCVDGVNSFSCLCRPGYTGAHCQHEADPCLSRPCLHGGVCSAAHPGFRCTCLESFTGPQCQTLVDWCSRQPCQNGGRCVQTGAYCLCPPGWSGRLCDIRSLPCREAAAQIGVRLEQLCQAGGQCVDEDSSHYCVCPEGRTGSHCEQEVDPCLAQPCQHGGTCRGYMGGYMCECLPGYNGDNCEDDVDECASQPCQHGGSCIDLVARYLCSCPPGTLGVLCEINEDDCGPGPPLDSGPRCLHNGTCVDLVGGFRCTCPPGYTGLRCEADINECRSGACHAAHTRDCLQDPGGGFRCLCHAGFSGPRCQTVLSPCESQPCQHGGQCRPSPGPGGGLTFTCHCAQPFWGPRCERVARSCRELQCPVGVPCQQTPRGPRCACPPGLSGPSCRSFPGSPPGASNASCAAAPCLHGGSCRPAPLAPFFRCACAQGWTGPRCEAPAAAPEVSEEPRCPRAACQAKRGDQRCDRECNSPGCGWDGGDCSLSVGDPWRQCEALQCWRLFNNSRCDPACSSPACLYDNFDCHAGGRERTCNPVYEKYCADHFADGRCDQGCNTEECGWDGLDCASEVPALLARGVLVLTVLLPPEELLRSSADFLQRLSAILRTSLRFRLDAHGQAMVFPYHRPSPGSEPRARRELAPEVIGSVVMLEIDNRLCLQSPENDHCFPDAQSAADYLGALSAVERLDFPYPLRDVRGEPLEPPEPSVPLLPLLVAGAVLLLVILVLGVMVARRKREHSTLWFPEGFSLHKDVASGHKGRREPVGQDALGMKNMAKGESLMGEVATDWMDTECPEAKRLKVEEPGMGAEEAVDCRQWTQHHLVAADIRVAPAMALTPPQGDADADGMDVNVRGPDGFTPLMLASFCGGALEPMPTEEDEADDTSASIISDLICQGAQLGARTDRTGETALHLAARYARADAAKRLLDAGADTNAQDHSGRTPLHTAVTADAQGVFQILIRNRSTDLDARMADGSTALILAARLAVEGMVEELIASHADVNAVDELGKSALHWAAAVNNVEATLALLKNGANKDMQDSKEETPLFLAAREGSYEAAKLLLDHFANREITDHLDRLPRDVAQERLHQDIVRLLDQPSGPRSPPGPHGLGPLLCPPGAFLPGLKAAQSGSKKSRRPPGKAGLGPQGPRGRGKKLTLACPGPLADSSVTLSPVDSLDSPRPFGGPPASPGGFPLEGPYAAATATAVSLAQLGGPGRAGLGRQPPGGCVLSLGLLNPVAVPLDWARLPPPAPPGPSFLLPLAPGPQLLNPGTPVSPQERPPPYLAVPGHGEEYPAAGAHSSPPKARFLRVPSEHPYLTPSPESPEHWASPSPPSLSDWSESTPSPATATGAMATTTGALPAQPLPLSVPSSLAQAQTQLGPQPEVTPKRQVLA

[10] = probe aEGFR binding to arrayed compounds – biochemical, biotinylated probe, 635/667 nm fluorescence, primary screen (AID 1097); conditions: small-molecule microarray, higher = more signal;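 note: probe is a biotinylated anti-EGFR antibody binding compounds printed on slides; score combines fluorescence near 667 nm and signal to noise of each spot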

| SMILES | composite z-score [1] | z-score [2] | z-score [3] | z-score [4] | composite z-score [5] | z-score [6] | composite z-score [7] | composite z-score [8] | composite z-score [9] | composite z-score [10] |
| --- | --- | --- | --- | --- | --- | --- | --- | --- | --- | --- |
| CC(C)OC(=O)C1=CCC(c2cccc(Cl)c2)O1 (stereo not given) | 0.559 | -3.2 (inactive) | -5.63 (inactive) | -1.11 (inactive) | 3.3 | 1.09 (inactive) | -0.245 | -0.523 | -0.129 | -0.306 |
| COCCOC(=O)N1C(=O)[C@@]2(c3cc(C#Cc4ccc(OC)cc4)ccc31)[C@H](c1ccc(O)cc1)N1[C@H](c3ccccc3)[C@H](c3ccccc3)OC(=O)[C@H]1[C@@H]2C(=O)N1CCN(c2ncccn2)CC1 | 1.52 | 1.56 (inactive) | 1.16 (inactive) | 2.83 (inactive) | 2.44 | 1.15 (inactive) | 0.047 | 0.52 | 0.258 | 0.0746 |
| C[C@H]1C2[C@H](Cc3ccccc3)NC(=O)[C@]23C(=O)N[C@H](Cc2ccccc2)C(=O)N[C@H](Cc2ccccc2)C(=O)NC/C=C/CCC/C=C/C3[C@@H]2O[C@]12C (stereo not given in full) | 0.786 | 0.524 (inactive) | -1.84 (inactive) | 0.254 (inactive) | 2.17 | 1.35 (inactive) | -0.241 | 1.58 | 0.62 | -0.152 |
| COC(=O)c1c(CC[C@@H](CO)NC(=O)Nc2ncn[nH]2)oc(C(=O)Cc2ccccc2)c1C(=O)OC | 1.08 | -0.342 (inactive) | 0.387 (inactive) | 0.285 (inactive) | 2.99 | -0.871 (inactive) | -0.016 | 0.565 | 1.17 | -0.0697 |
| COCCn1c(C(=O)N(C)C)cc2c1C[C@H]1CN(C(=O)c3ccccc3)[C@@](Cc3ccc(F)cc3)(C(=O)OC)[C@@H]21 | 0.0294 | 0.296 (inactive) | 0.75 (inactive) | 0.247 (inactive) | 3.05 | 0.782 (inactive) | 0.214 | -0.3 | 0.328 | 0.0492 |
| [N-]=[N+]=Nc1ccccc1C[C@]1(C(=O)N2CCCCC2)N=C(c2ccc(OCCCO)cc2)O[C@H]1c1ccccc1N=[N+]=[N-] | 1.56 | 0.0343 (inactive) | -10.4 (active) | 1.51 (inactive) | 3.48 | -0.204 (inactive) | 0.512 | 0.471 | 1.05 | 0.277 |
| COC(=O)[C@@]1(Cc2ccc(OC)cc2)[C@H]2c3cc(C(=O)N4CCCC4)n(C[C@H](O)CO)c3C[C@H]2CN1C(=O)c1ccccc1 | -0.448 | 0.659 (inactive) | 1.13 (inactive) | 0.454 (inactive) | 2.4 | -0.0765 (inactive) | 0.0069 | -0.533 | 0.355 | -0.175 |
| C=CCN1C(=O)[C@]2(COC(c3ccc(OCCCO)cc3)=N2)Cc2ccccc21 | 1.36 | -2.32 (inactive) | -5.3 (inactive) | -1.78 (inactive) | 3.21 | 1.09 (inactive) | 0.0914 | 0.044 | 0.801 | -0.163 |
| CCCNC(=O)[C@@]1(c2ccc([N+](=O)[O-])cc2)CC(=O)N(CC23CC4CC(CC(C4)C2)C3)[C@@H]1c1ccc(CO)cc1I | 1.14 | 0.804 (inactive) | 1 (inactive) | 5.52 (inactive) | 1.53 | 0.136 (inactive) | 0.0962 | 0.367 | 0.243 | 0.141 |
| [N-]=[N+]=NCc1ccccc1C[C@]1(C(=O)NCCN2CCOCC2)N=C(c2ccc(OCCCO)cc2)O[C@H]1c1ccccc1CN=[N+]=[N-] | 1.53 | -2.57 (inactive) | -0.847 (inactive) | -0.802 (inactive) | -3.05 | 1.2 (inactive) | 0.111 | 1.16 | 1.08 | 0.0278 |
| NC(=O)NCC#Cc1ccc2c(c1)[C@]1(C(=O)N2)[C@H](C(=O)NC[C@H](O)c2ccccc2)[C@H]2C(=O)O[C@H](c3ccccc3)[C@H](c3ccccc3)N2[C@@H]1c1ccccc1OCCO | 1.53 | 1.41 (inactive) | -0.133 (inactive) | 2.44 (inactive) | 2.35 | 2.02 (inactive) | -0.186 | 0.307 | 0.927 | -0.167 |
| COCC1=C([C@H](O)CCc2ccccc2)[C@H](CO)[C@@H]2C(=O)N(Cc3ccccc3)C(=O)[C@@H]2C1 | -0.197 | 0.226 (inactive) | -0.819 (inactive) | -0.177 (inactive) | -0.0602 | 1.38 (inactive) | -0.235 | 0.49 | 0.248 | -0.0794 |
| O=C1O[C@H](c2ccccc2)[C@H](c2ccccc2)N2[C@H]1[C@@H](C(=O)Nc1nc3ccccc3s1)[C@]1(C(=O)Nc3ccc(C#CC4=CCCCC4)cc31)[C@H]2c1ccc(OCCO)cc1 | 1.55 | 1.79 (inactive) | 1.42 (inactive) | 1.54 (inactive) | 3.26 | 0.476 (inactive) | 0.291 | 0.715 | 1.07 | -0.118 |
| [N-]=[N+]=NCc1ccccc1[C@@H]1OC(c2ccc(OCCCO)cc2)=N[C@]1(Cc1ccccc1)C(=O)O | 1.54 | 0.452 (inactive) | -1.11 (inactive) | -0.486 (inactive) | 3.2 | 0.652 (inactive) | 0.0769 | -0.0061 | 0.315 | 0.271 |
| COc1c(C)cc(-c2cc3c(c(-c4ccccc4)n2)[Si](C(C)C)(C(C)C)O[C@H]3c2ccccc2)cc1C | 0.431 | -0.336 (inactive) | -0.253 (inactive) | 0.0998 (inactive) | 0.0055 | -1.1 (inactive) | -0.166 | 0.37 | 0.418 | -0.0359 |
| CCCC[C@@H]1C[C@H]1[C@@H](NC(=O)c1ccco1)c1ccccc1 | -0.206 | -0.867 (inactive) | -15.3 (active) | -0.0654 (inactive) | -0.832 | -1.61 (inactive) | -0.121 | -1.77 | -0.716 | -0.25 |
| [N-]=[N+]=Nc1ccccc1[C@@H]1OC(c2ccc(OCCCO)cc2)=N[C@]1(CCS(=O)(=O)c1ccccc1)C(=O)O | 1.56 | 1.57 (inactive) | -3.97 (inactive) | -1.63 (inactive) | 3.39 | 0.777 (inactive) | -0.013 | 0.61 | 1.01 | 0.172 |
| [N-]=[N+]=Nc1ccccc1[C@H]1OC(c2ccc(OCCCO)cc2)=N[C@@]1(CCS(=O)(=O)c1ccccc1)C(=O)N1CCOCC1 | 1.55 | 1.17 (inactive) | 0.403 (inactive) | 4.39 (inactive) | 3.1 | 1.1 (inactive) | 0.766 | 0.245 | 1.09 | 0.561 |
| COCCOC(=O)N1C(=O)[C@@]2(c3ccccc31)[C@H](C(=O)N1CCCCCCC1)[C@H]1C(=O)O[C@H](c3ccccc3)[C@H](c3ccccc3)N1[C@@H]2c1ccccc1OCCO | 1.53 | 0.749 (inactive) | 0.238 (inactive) | 5.75 (inactive) | 3.61 | -0.737 (inactive) | 1.67 | 0.785 | 1.06 | 1.03 |
| COC(=O)c1c2oc(c1C(=O)OC)C(=O)N[C@H](Cc1ccccc1)Cn1nncc1C1(CCCCC1)NC(=O)N[C@H](CO)CC2 | 0.702 | 0.776 (inactive) | 0.414 (inactive) | -0.178 (inactive) | 1.03 | 1.17 (inactive) | -0.205 | 0.311 | 0.17 | -0.115 |
| C=C(COC)/C(=C/C[C@H](OC(C)=O)c1ccccc1OCCO)c1cnc2ccccc2c1 | 0.826 | -0.837 (inactive) | 0.14 (inactive) | 1.29 (inactive) | 1.76 | 0.223 (inactive) | -0.171 | 0.556 | 0.76 | 0.436 |
| O=C(NCC(F)(F)F)[C@@H]1c2ccccc2C(=O)N(Cc2ccccc2)[C@H]1c1ccc(CO)cc1 | 1.04 | -0.526 (inactive) | 0.0532 (inactive) | 0.13 (inactive) | 2.35 | 0.544 (inactive) | -0.0192 | -1.34 | -0.612 | -0.194 |
| CCOC(=O)C1=CC[C@@H](c2cccc(Cl)c2)N(S(=O)(=O)c2ccc(C)cc2)[C@H]1c1ccc(C#N)cc1 | 1.56 | 0.914 (inactive) | 1.99 (inactive) | 2.58 (inactive) | 3.18 | -1.2 (inactive) | -0.0018 | 0.156 | 1.05 | 0.191 |
| CO[C@H]1O[C@H](CO)[C@@H](OC(=O)Nc2ccccc2-c2ccccc2)[C@H](OC(=O)Nc2ccccc2-c2ccccc2)[C@H]1OC(=O)Nc1ccccc1-c1ccccc1 | 1.54 | 3.06 (inactive) | 2.48 (inactive) | 10.6 (active) | 3.23 | 0.956 (inactive) | 0.115 | 0.65 | 1.08 | 0.0553 |
| CN1C(=O)C2C=CC(C(O)C=Cc3ccc([N+](=O)[O-])cc3)N(N3CCCCC3)C2C1=O (stereo not given) | 1.09 | -0.704 (inactive) | -7.07 (inactive) | -0.476 (inactive) | 2.79 | -1.33 (inactive) | 0.859 | 0.38 | 1.06 | 0.789 |
| CC(=O)NCCCC[C@@H]1NC(=O)[C@@H]2C[C@H](C(=O)NCCCCCC[N+](C)(C)C)[C@H](c3cccc(OCCO)c3)N2C1=O | 1.54 | 0.801 (inactive) | 0.385 (inactive) | 1.1 (inactive) | 2.46 | -0.104 (inactive) | 0.0283 | 1.03 | 1.02 | -0.115 |
